# In the supplement of paper PMC11026393:
# System: H1299
# Experiment: difference in mean normalized H2B-mRuby nuclear fluorescence intensity relative to DMSO control (normalized intensity difference (DMSO = 0)); higher = stronger increase in transgene reporter fluorescence
# Settings: 24 h
# Experimental: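 Cancer cell lines stably expressing H2B-mRuby2 from a lentiviral PGK promoter were treated with each drug for 24 h and imaged on a Leica DMI8 (ex 541-551 / em 565-605 nm). Nuclei were segmented in CellProfiler. The value is the difference in mean per-nucleus normalized H2B-mRuby intensity versus DMSO-treated cells (about 3 repeats x 4 fields). Doxorubicin is itself fluorescent. Dasatinib is in nM.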
compound,measurement,setting,value
O=C(NOC[C@H](O)CO)c1ccc(F)c(F)c1Nc1ccc(I)cc1F (concentration unit: uM),difference,concentration: 0.05,-0.0791
same,difference,concentration: 0.1,-0.114
same,difference,concentration: 0.25,-0.172
same,difference,concentration: 1,-0.174
same,difference,concentration: 5,-0.199
CC(=O)c1c(C)c2cnc(Nc3ccc(N4CCNCC4)cn3)nc2n(C2CCCC2)c1=O (concentration unit: uM),difference,concentration: 0.1,-0.156
same,difference,concentration: 0.5,-0.266
same,difference,concentration: 1,-0.19
same,difference,concentration: 5,-0.0957
same,difference,concentration: 10,-0.0594
Cn1ncnc1[C@H]1c2n[nH]c(=O)c3cc(F)cc(c23)N[C@@H]1c1ccc(F)cc1 (concentration unit: uM),difference,concentration: 1,0.0403
same,difference,concentration: 2.5,-0.0275
same,difference,concentration: 5,0.00616
same,difference,concentration: 10,0.00511
same,difference,concentration: 25,0.0863
O=c1[nH]cc(F)c(=O)[nH]1 (concentration unit: uM),difference,concentration: 1,-0.0723
same,difference,concentration: 2.5,-0.0395
same,difference,concentration: 5,-0.107
same,difference,concentration: 10,-0.0707
same,difference,concentration: 25,-0.0709
CNC(=O)c1ccccc1Sc1ccc2c(/C=C/c3ccccn3)n[nH]c2c1 (concentration unit: uM),difference,concentration: 1,-0.0324
same,difference,concentration: 2.5,0.0393
same,difference,concentration: 5,0.159
same,difference,concentration: 10,0.14
same,difference,concentration: 20,0.156
CC[C@]1(O)C[C@H]2CN(CCc3c([nH]c4ccccc34)[C@@](C(=O)OC)(c3cc4c(cc3OC)N(C=O)[C@H]3[C@@](O)(C(=O)OC)[C@H](OC(C)=O)[C@]5(CC)C=CCN6CC[C@]43[C@@H]65)C2)C1 (concentration unit: nM),difference,concentration: 2.5,-0.165
same,difference,concentration: 10,-0.0783
same,difference,concentration: 25,-0.00792
same,difference,concentration: 100,-0.00267
same,difference,concentration: 250,-0.0899
Cc1nc(Nc2ncc(C(=O)Nc3c(C)cccc3Cl)s2)cc(N2CCN(CCO)CC2)n1 (concentration unit: nM),difference,concentration: 25,-0.00395
same,difference,concentration: 100,0.0114
same,difference,concentration: 250,0.0693
same,difference,concentration: 1000,0.167
same,difference,concentration: 2500,0.163
COC(=O)c1ccc([C@H]2c3[nH]c4ccccc4c3C[C@H](C(=O)OC)N2C(=O)CCl)cc1 (concentration unit: nM),difference,concentration: 25,0.0419
same,difference,concentration: 100,0.0844
same,difference,concentration: 250,0.00407
same,difference,concentration: 500,0.231
same,difference,concentration: 1000,0.121
